Experimental findings from the supplement of paper PMC6555819 are described below.

This assay deals with RARa homodimer (NR concentration 270 nM). The experiment in a line: PBM binding z-score (relative to random genomic background probes); higher = stronger binding; sequences stand for … in GC…GCGATTGACAGCGTAGAATGAAGG
The method in brief: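 Regression normalization was applied to scanned fluorescence from custom Agilent 4×180K protein-binding microarrays. Before scanning, arrays were incubated 1 h with ligand-free nuclear receptor dimers, and binding was detected with antibodies against each partner (one per run). Binding z-scores use the random background probes as reference.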
Consider ATATGTAGGTTAGCTGTGGTCATTCAGACTAGGC, for which the PBM binding z-score was 0.467. The figure for TCTCGGAGGACACGAAAGGTCAGCGCTCGACATC is 1.84. Sequence TCCTGTAGATCAAAGGTTAAGAAAGCCGAAGCCT had a PBM binding z-score of -0.272. In turn, TCTAGTTGGTCGAAGGTCACACACTCGAAATGCG registered a PBM binding z-score of 1.25. Sequence TCATATAGGTAAAGGTGAAAGTCGAACGATATGA gave a PBM binding z-score of 0.402. In turn, TAGCCTAGGTCATTCATGGGCCAGTATAGAAAGC registered a PBM binding z-score of -0.242. For the sequence AGAATGAGCTTATACGTAGATCAGGGAAGAAAGT, the PBM binding z-score is -0.183. As for GCGACTGGGGCAAAGCAGGTTACCATAAGGTTGG, the PBM binding z-score was -0.818.

Sequence ACTAGTTTGTCAGCTGAGGTCACACACAATTCGG registered a PBM binding z-score of 1.24. The figure for ATACCAAGGTGTTCGTGAGGTCGTTGATACTAAC is 0.456. As for CCAGACAGGTGAAAGGTAAGTCAGTCTGGTACGC, the PBM binding z-score came to 0.44. The sequence AGAATGAGGTTATACGTATATCAGGGAAGAAAGT showed a PBM binding z-score of 0.666. Regarding GCTATTAGTTGAAAGGGCTACCGAATGATTCTCG, the PBM binding z-score came out at 0.6. Turning to CCTACTGGGCCAAAGGTCATTGTTTCCAATGCTC, the PBM binding z-score was 1.11. GCTAGCAGGCCATTTGGGTCTCTCAATGACGGGC registered a PBM binding z-score of -1.34. TCGAGTAGGTTAGTTGGGGCATTCAGCCAACATA returned a PBM binding z-score of -0.0281. As for AATACAGGGCCACTAGGCCAGAGTAGGTACGAAT, the PBM binding z-score worked out at 0.415.

The sequence ATACGTAGGTTAGCTGGGGTCATTCAGACTAGGC showed a PBM binding z-score of 0.497. As to GCTAGTTGGCCAGTAAAAGGTCACACACCGGTCG, the PBM binding z-score is 0.379. With TGTCAAAGTTCAGAGGTAACGTAAGTATCCACAC, the PBM binding z-score came to 0.97. For ATCTCTAGGTCAGACTCAGTTCAGTGAAGAACGC, the PBM binding z-score came out at 1.03. As to TCACATAGGTAAAAGGTGAAAGTCGGTGTGGTAA, the PBM binding z-score was determined as 0.922. The figure for TCTTGTAGATGAATAGAGGTTAAGAAAGTGCGCT is 1.12.

Sequence AGAATTAGGTTACCAAAGATCAGGGAAACGCTTG gave a PBM binding z-score of 1. The sequence ATCTCTAAGTAAAGTTCAGTGAAAGATCGATAGA had a PBM binding z-score of 1.77. As for AATAGAGGGTCACTAGGCCAGAGTAGGTACGAAT, the PBM binding z-score was 0.102. The sequence AGAACGAGGGCACGCTGATTTGATAGCAGAGTAG gave a PBM binding z-score of -0.142. GGAACGAGGGCAAGTTGATGGCAGAGTTTGATGG came in with a PBM binding z-score of -0.279.

For CCTAGTTGGTCAATGTCACACACGCTATAGGTAC, the PBM binding z-score was found to be 1.91.

As for TCATTTAGGTAATACAGGTGAAAGTCGGCATCTA, the PBM binding z-score came out at 2.03. Next, CCTTACGGGTTACTGACAGGTTATAGCATTTGGA: 0.545; ACTATTCGTTGACTTAGGGCAACCGATACGACGC: 0.76; ACCTCTAGGTAAGACTCAGTTCAGTGAAGAACGC: -0.37. In turn, CGTCCAAGGTCAATGCTAGGTCAGTGAAAGCATT gave a PBM binding z-score of 1.72.

The sequence ACTATTAGTTGAGACGAGGGCAACCGCTAGGTTG returned a PBM binding z-score of 0.0804. Next, TCTTGTAGATCAAAAGAGGTTAAGAAAGTGCGCT: -0.0887; CGAACGAGGGCATGAGTTGAGAGCAAATGCCGAT: -0.617; GCTATTAGTTGAAAGGGCAACCAAATGATTCTCG: 0.766. The sequence CAAACTAGGTCAAAGGTCAAAGGCGAGCCAACCA had a PBM binding z-score of 2.6. GCTTGTAGATCAACGTTAAGAAAGACTAAGCTAA showed a PBM binding z-score of -0.208.
